# aSyn UTR act: Activators working through SNCA 5'UTR binding (MLPCN). alpha-synuclein 5'UTR reporter, activators screen. activity score, % (tested at 7.5 µM), hits read low. hit rate 7.1% among 300,000. AID 1814; in the data active = activity score below about -60%
# The depositor's hits bear a star. Not all results are given here.
SMILES,aSyn UTR act
O=C(Nc1ccc(Cl)c(Cl)c1)c1ccco1,-170*
CN(C)c1ccc(C(=O)N/N=C/C23CC[C@@H](O)CC2(O)CC[C@@H]2[C@@H]3CCC3(C)C(C4=CC(=O)OC4)CCC23O)cc1 (some centres undefined),95
CCc1ccc(NC(=O)CCNC(=O)N2C[C@H]3C[C@@H](C2)c2cccc(=O)n2C3)cc1,-70*
C[C@H]1C[C@@H](C)C(=O)[C@@H]([C@H](O)CC2CC(=O)NC(=O)C2)C1,97
Cn1c(O)c(C(=N)COc2ccccc2)c(=O)n(C)c1=O,-67*
CN1C(=O)C(=Cc2ccc(OCCN(C)c3ccccn3)cc2)C(=O)N(C)C1=O,-82*
Cc1cc(C(=O)N=Nc2c(O)n(C)c3ccccc23)c(C)o1,-180*
Nc1c(C(=O)NCc2ccco2)c2nc3ccccc3nc2n1CCN1CCCCC1,-103*
COc1ccc2c(c1)/C(=C/c1cnc[nH]1)C(=O)N2,-62*
Cc1cccc(-n2c(/C=C/c3ccc([N+](=O)[O-])o3)nc3ccccc3c2=O)c1,-212*
COc1ccc(-c2nc3ccccc3c(=O)o2)cc1,-65*
O=C(c1ccccc1)c1ccc(N=Nc2c(O)[nH]c(=O)[nH]c2=O)cc1,-74*
CN(C)C(=O)Oc1cccc(-c2cn3cc(Cl)ccc3n2)c1,-82*
Nc1ccccc1C(=O)OCC(=O)c1ccc2c(c1)OCCO2,-64*
Cc1ccc2cc3cc(C(=O)N4CCC5(CC4)OCCO5)oc3nc2c1,-69*
COc1ccccc1CN1CCCC(C(=O)c2ccccc2SC)C1 (centres undefined),52
CCCCc1nc2ccccc2c(=O)n1-c1ccccc1[N+](=O)[O-],-73*
CN1C(=O)C(=Cc2ccc(N3CCOCC3)o2)C(=O)N(C)C1=S,-65*
CC(C)(C)C(=O)c1cn(CC(=O)NCc2ccco2)c2ccccc12,-143*
C=C1[C@@H](C)[C@H]2[C@H](Cc3ccccc3)NC(=O)[C@]23OC(=O)/C=C/[C@H](O)CCC[C@@H](C)C/C=C/[C@H]3[C@@H]1O,109
CCCCCCC[n+]1ccc(-c2cc[n+](CCCCCCC)cc2)cc1,92
Cc1ccc(-c2cc(-c3ccc(C)cc3)[n+](-c3ccc(C(=O)[O-])cc3)c(-c3ccc(C)cc3)c2)cc1,83
CC(C)(C)c1ccc(C(=O)C2CCCN(C3CCC3)C2)cc1 (centres undefined),-72*
CCCCCn1c(=O)c(C(=O)NCc2ccncc2)c(O)c2ccccc21,65
CC12CC[C@H]3[C@@H](CCC4(O)C[C@H](O)CCC34/C=N/NC(=O)c3ccccc3O)C1(O)CCC2C1=CC(=O)OC1 (some centres undefined),77
SMILES,aSyn UTR act
O=Cc1cn(Cc2cccc(F)c2)c2ccccc12,52
CC1CCN(CC(=O)c2ccc3c(c2)OCCO3)CC1,-77*
Clc1ccccc1Nc1ncnc(-n2cccc2)n1,-160*
Cc1ccc(N2C(=O)NC(=O)C3(Cc4ccccc4N4CCN(c5ccccc5)CC43)C2=O)cc1 (centres undefined),-71*
Cc1ccccc1NC(=O)CCl,-71*
COC(=O)C1=C(c2cc3ccccc3o2)C[C@@H]2CC[C@H]1N2C(=O)N1CCCCC1,66
CCc1ccc(-c2nn(Cc3ccccc3)cc2C=O)cc1,-140*
CC1CCN(CC(=O)c2ccccc2Cl)CC1,-134*
CNc1ccc2oc(C[C@H]3O[C@@]4(CC[C@H]3C)O[C@H]([C@H](C)C(=O)c3ccc[nH]3)[C@H](C)C[C@H]4C)nc2c1C(=O)O,117
Cc1cc(N2CCOCC2)nc2ccc(NC(=O)CCC(=O)N3CCC4(CC3)OCCO4)cc12,-88*
CN1C(=O)/C(=C/c2ccc(N3CCCCCC3)o2)C(=O)NC1=S,-186*
CCCCCCn1c(=O)c(C(=O)Nc2cnccn2)c(O)c2ccccc21,67
Cc1c2ccncc2c(C)c2c1[nH]c1ccccc12,114
O=C(c1cc(-c2ccccc2)on1)N1CCC2(CC1)OCCO2,-113*
Cc1ccc(C[n+]2c(-c3ccc(C)cc3)cc(-c3ccc(C)cc3)cc2-c2ccc(C)cc2)cc1,95
CCCCCn1c(=O)c(C(=O)Nc2ccccn2)c(O)c2ccccc21,65
CCOC(=O)c1c(N)n(CCCOC(=O)c2ccco2)c2nc3ccccc3nc12,114
COc1ccc(CNCCc2c(C)[nH]c3ccc(OC(F)(F)F)cc23)c(OC)c1,90
Cc1nc2cc(-c3ccccc3)nn2c(C)c1CCC(=O)N1CCC2(CC1)OCCO2,79
Cc1cc(C(=O)CS(=O)(=O)c2ccccc2)cc(C)c1OC(=O)N(C)C,-71*
CC(C)[C@]12O[C@H]1[C@@H]1O[C@]13[C@]1(O[C@H]1C[C@H]1C4=C(CC[C@@]13C)C(=O)OC4)[C@@H]2O,124
CN1C(=O)/C(=C\c2ccc(N3CCCCC3)o2)C(=O)NC1=S,-162*
COc1ccc(-c2cc(C(=O)N3CCC4(CC3)OCCO4)c3ccccc3n2)cc1,-88*
